Compound activity from PubChem.
Pemphigus Ab inh = blocks pemphigus antibody binding to human desmoglein-3 | 310,000 tested, 0.48% active | AID 588358 | DSG3-coupled beads, scFv-anti-DSG3-GFP binding, flow cytometry; active compounds read low | binding (percent of control), % at 10 µM | P32926;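 active means binding more than 3 SD below its plate's average and above zero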;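 further: hits lower antibody fragment binding to DSG3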
LANA-H2B inh = blocks KSHV LANA binding to histone H2A/H2B. Q9QR71. cell-free LANA-H2A/H2B peptide, fluorescence polarization. inhibition, % (concentration not given with the values). 320,000 tested, 0.6% active. AID 2629; in the data active means inhibition mostly above about 10%, no sharp cut-off; inactive means mostly below about 6.7%
VLA-4 inh = inhibition in a human VLA-4 binding assay; 330,000 tested, 0.2% active; inhibition, % (about 7 µM as worked out from the volumes in the protocol); P13612; VLA-4 expressing cells, ligand binding flow cytometry
HDAC3 inh = inhibitors of human histone deacetylase 3 | inhibition, % at 8.3 µM | O15379 | AID 2718 | 320,000 tested, 0.15% active | recombinant HDAC3, fluorogenic peptide/trypsin coupled, fluorescence; in the data active means inhibition above about 26%, passing the limit was not always enough
PKD1 kinase inh = inhibitors of human PKD1 kinase; inhibition, % (test concentration not listed); Q15139; PKD1 kinase fluorescence polarization assay; AID 797; 200,000 tested, 0.056% active
GRK2 aptamer HTS = blocks RNA aptamer binding to human GRK2; 330,000 tested, 0.59% active; bead flow cytometry, FAM-aptamer displacement from GRK2; inhibition of aptamer binding, % at 10 µM; AID 488847; P25098;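 active means inhibition of aptamer binding above 40%, roughly 3 SD of noise, on plates passing a quality check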;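 further: median bead fluorescence of bound FAM aptamer so fluorescent compounds give negative values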
GRK2 CP1 = human GRK2 inhibition confirmation, cherry pick 1; bead-bound GRK2, FAM-aptamer displacement, flow cytometry; 2,000 tested, 4% active; AID 504451; shares compounds with GRK2 aptamer HTS; aptamer displacement, % at 10 µM;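 active means aptamer displacement above 40%, near three times the noise of non-fluorescent compounds, on plates passing quality checks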;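 further: negative values mostly reflect intrinsic compound fluorescence rather than true enhancement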
FAM quench CP1 = counter-screen for GRK2 aptamer inhibitors: fluorescent aptamer quenchers | shares compounds with GRK2 aptamer HTS | Carboxyfluorescein RNA aptamer on beads, flow cytometry quenching; active compounds read low | fluorescence response (% of DMSO), % at 10 µM | 2,000 tested, under 10 active | AID 504580;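 active means compounds that quench the bead-bound fluorescent RNA probe, cutting fluorescence to under half of the solvent control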;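 further: counterscreen run without GRK2 so only probe quenching by compound is measured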
GRK2 CP2 = confirmation of human GRK2 inhibitors binding RNA aptamer site | shares compounds with GRK2 aptamer HTS | inhibition of aptamer binding, % at 10 µM | 360 tested, under 10 active | bead-bound GRK2, FAM-aptamer displacement, flow cytometry;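 active means inhibition of aptamer binding above 40%, about triple the noise seen with nonglowing compounds, on plates passing quality control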;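 further: negative values mostly come from compounds that fluoresce themselves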
FAM quench CP2 = aptamer fluorescence quenching in GRK2 counter-screen | shares compounds with GRK2 aptamer HTS | carboxyfluorescein RNA aptamer beads, flow cytometry quenching; active compounds read low | fluorescence response vs DMSO, % at 10 µM | 360 tested, under 10 active;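 active means response vs DMSO under 50%, meaning signal dropped by over half, treated as fluorescence quencher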;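 further: labelled aptamer on streptavidin beads without GRK2 as a quench counter-screen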
Numbers stand for hits; i = inactive; ? = inconclusive; nt = not tested or not shown. Compounds with a hit are over-represented: about 1.8% of the library has one in this group of screens. Unless noted, no stated cut-off is given here; in the data, active means inhibition above about 50%; inactive means the rest.

SMILES	Pemphigus Ab inh	LANA-H2B inh	VLA-4 inh	HDAC3 inh	PKD1 kinase inh	GRK2 aptamer HTS	GRK2 CP1	FAM quench CP1	others
Cn1c(Oc2ccccc2)c(C=O)c2ccccc21	i	i	i	i	i	53	i	i
Cc1cccc(C(=O)O/N=C(\N)c2ccc(Br)cc2)c1	i	i	i	i	i	i	nt	nt
Cc1ccccc1SCC(=O)NCC(c1ccc(F)cc1)N1CCOCC1 (stereo unspecified)	i	i	i	i	nt	45.0	nt	nt	GRK2 CP2=i;FAM quench CP2=i
COc1ccccc1N1CCN(C(=O)c2cccc(S(=O)(=O)N3c4ccccc4CC3C)c2)CC1 (stereo unspecified)	i	nt	nt	nt	nt	nt	i	i
CCOc1ccccc1NC(=O)NNS(=O)(=O)c1cc(OC)ccc1OC	i	i	i	i	nt	i	nt	nt
Cc1cc(C)cc(NC(=O)C2CCCN2S(=O)(=O)c2ccc3c(c2)C(C)(C)C(=O)N3C)c1 (stereo unspecified)	i	i	i	i	nt	i	nt	nt
COc1cccc(C2(O)CCN(C(=O)C(C)C)CC2)c1	i	i	i	i	nt	55	i	i
CCN(/N=C/c1ccc(Cl)cc1)c1cc(=O)n(C)c(=O)[nH]1	i	i	i	i	i	92	i	i
COc1ccc(OCCCC(=O)OC(C)C(=O)Nc2ccc(S(N)(=O)=O)cc2)cc1 (stereo unspecified)	i	i	i	i	nt	i	nt	nt
CNC(=O)/C(C#N)=C/c1ccc(OCCOc2ccccc2)cc1	i	i	i	i	nt	i	nt	nt
Cc1cc2nc(N3C(=O)CNC3=S)sc2cc1C	i	i	i	i	i	75	i	i
COc1ccccc1-c1nnc(SCC(=O)NC2CC2)n1C	i	i	i	i	nt	86	i	i
CCOc1ccc(NC(=O)CSc2ccc3nnc(-c4cccnc4)n3n2)cc1	i	i	i	i	nt	41	nt	nt	GRK2 CP2=i;FAM quench CP2=i
COc1cccc(N2CC(C(=O)Nc3ccc(C(=O)OC(C)C)cc3)CC2=O)c1 (stereo unspecified)	i	i	i	i	i	73	i	i
COCCNC(=O)c1c[nH]c2ccc(S(=O)(=O)Nc3ccc(F)cc3F)cc2c1=O	i	i	i	i	nt	91.0	i	i
CCCCC1(C)OC(=O)C(=Cc2ccc(-c3ccc(Cl)c(C(=O)O)c3)o2)C(=O)O1 (stereo unspecified)	i	i	i	i	nt	55.0	i	i
Cc1onc(-c2c(Cl)cccc2Cl)c1-c1nc2cc(Cl)ccc2c(=O)o1	i	nt	nt	nt	nt	nt	nt	nt
CCOc1ccc(NS(=O)(=O)c2ccc3[nH]c(=O)[nH]c3c2)cc1	i	i	i	i	nt	50	i	i
O=C(Cc1ccccc1)NS(=O)(=O)c1ccc(N=NN2CCOCC2)cc1	i	i	i	i	i	i	i	i
Cc1nc(C(=O)NCc2ccccc2)sc1C1(C)CC(c2ccccc2)=NO1 (stereo unspecified)	i	i	i	i	nt	i	i	i
O=C(c1ccccc1)c1cc([N+](=O)[O-])ccc1N1CCCC1	i	i	i	i	i	100	nt	nt	GRK2 CP2=i;FAM quench CP2=i
CC(=O)COC(=O)c1cccc(N2C(=O)C3C4C=CC(C4)C3C2=O)c1 (stereo unspecified)	i	i	i	i	i	80.0	i	i
O=C(CSc1nnc(CNC(=O)c2cccs2)o1)c1ccccc1	?	i	i	i	i	i	nt	nt
Cc1ccc(C)c(NC(=O)c2cnn3ccccc23)c1	i	i	i	i	i	i	i	i
CNC(=O)c1ccc(Nc2nnc(C)c3ccccc23)cc1	i	i	i	i	i	i	nt	nt
COc1cccc(CN2CC(C(=O)N(C)Cc3[nH]c4ccccc4c3C)CCC2=O)c1 (stereo unspecified)	i	i	i	i	nt	i	nt	nt
CCOC(=O)Nc1sc(C)nc1-c1ccccc1	i	i	i	i	i	44	i	i
c1ccc(-c2cn3nc(-c4ccccc4)c(-c4ccccc4)nc3n2)cc1	nt	i	i	i	i	i	nt	nt
CCN(/N=C/C=C/c1ccccc1)c1cc(=O)n(C)c(=O)[nH]1	i	i	i	i	i	i	nt	nt
